Screens (PubChem)
Vc quorum ag: inducers of Vibrio cholerae quorum light production without autoinducers, primary screen, BH1578 luxS cqsA deficient, single point | V. cholerae BH1578 lux reporter, luminescence, 6 h | activation, % at 18.7 µM | 0.16% of 350,000 active | AID 588436, 2011; in the data active = activation mostly above about 9.7%, no sharp cut-off
Y pestis TopoI: Yersinia pestis topoisomerase I inhibitors, primary screen, biochemical, cleavage product accumulation, plate reader, single point; DNA topoisomerase I (Yersinia pestis CO92); Y. pestis Topo-I cleavage product accumulation; activity, % at 10 µM; 0.064% of 360,000 active; AID 504884, 2011; in the data active = activity above about 50%, passing the limit was not always enough
Mtb hypoxia rep: PubChem AID 1159583 | M. tuberculosis hypoxia-regulated fluorescent reporter, fluorescence | fluorescence inhibition, % (test concentration not listed) | 0.1% of 300,000 active; in the data active = fluorescence inhibition mostly above about 23%, no sharp cut-off; inactive = mostly below about 17%
An asterisk follows results filed as active; i = inactive; · = no result given. Rows were chosen to be rich in hits. Some 0.29% of all compounds tested hit in one or more screens of this group.

SMILES	Vc quorum ag	Y pestis TopoI	Mtb hypoxia rep
O=C1NC(Cc2ccccc2)c2nc3ccc(F)cc3c(=O)n2-c2cc3ccccc3cc21 (configuration not stated)	0	66*	·
Cc1ccc(N=Nc2c(N)[nH]n3c(=O)cc(-c4ccccc4)nc23)cc1	32*	-10	·
O=C(NCCn1cc(SCc2ccccc2)c2ccccc21)c1ccccc1F	0	50*	11
CN(C)C(=NS(=O)(=O)c1ccccc1)c1ccccc1	·	·	-1
O=C(OCC#CCSc1nnc(-c2cccc3ccccc23)o1)c1ccc(Cl)cc1	0	7	·
Cc1c(Cl)cccc1-c1ccc(/C=N/n2cnnc2)o1	27*	3	·
CCOc1ccc(C=CC(=O)C(C(N)=O)=C2SCCS2)cc1	·	·	6
CC(=NNC(=O)CCC(=O)Nc1cccc(Cl)c1)c1ccc(C)cc1	·	·	7
CCN1C(=O)C2C(c3ccc(-c4ccc(Cl)c(Cl)c4)cc3)N[C@@](CC(C)C)(C(=O)OC)C2C1=O (some centres not stated)	·	·	-5
O=C(COC(=O)c1ccc2c(c1)OCCO2)Nc1cccc(S(=O)(=O)N2CCOCC2)c1	·	1	18
CC(=O)Nc1ccc(NC(=O)C(C)Oc2ccc(C)nc2[N+](=O)[O-])cc1 (configuration not stated)	i	-1	5
COc1ccc2c(c1)CCC(C)N2C(=O)C(=O)c1c[nH]c2ccccc12 (configuration not stated)	i	18	13
COc1ccc(C(=O)NN=Cc2c(C)nn(-c3ccccc3)c2OC)cc1	·	·	12
COc1ccccc1NC(=O)COC(=O)C1CCCC1	i	1	-3
CCCn1nnc(NC(=S)NC(=O)c2ccccc2OC)n1	i	-4	33*
COCc1cc(=O)n2[nH]cc(-c3ccccc3)c2n1	-1	-2	6
CC(NC(=O)CN1CCN(c2cccc(Cl)c2)CC1)c1ccccc1 (configuration not stated)	i	-4	4
Cc1ccc(C(=O)OCC(=O)N2CCC(C)CC2)cc1S(=O)(=O)N1CCCCC1	-11	18	4
CNC(=O)c1sc(N2N=C3/C(=C/c4ccccc4)CCCC3C2c2ccccc2)nc1C (configuration not stated)	12*	5	-2
O=CN/C=C/c1cc(O)ccc1O	0	-5	·
CSc1nc(C)c(Cc2c(F)cccc2Cl)c(=O)[nH]1	1	-12	2
CC(=NN=C(N)SCc1ccccc1)C(C)(C)C	·	·	2
COc1ccc2nc(C)cc(NN=Cc3ccc(F)cc3)c2c1	·	·	78*
O=C(CN1CCN(Cc2ccccc2Cl)CC1)NN=C/C=C/c1ccccc1[N+](=O)[O-]	·	·	-6
Oc1ccccc1C=NNc1nc2ccccc2o1	·	·	13
SMILES	Vc quorum ag	Y pestis TopoI	Mtb hypoxia rep
O=C(c1ccccc1)c1ccc2nc(-c3ccc(NC(=O)c4ccccc4Br)cc3)[nH]c2c1	i	0	-5
COc1ccc2nc(C)cc(N/N=C/c3ccc(F)cc3)c2c1	0	-34	·
CCC(=NCCC(c1ccccc1)c1ccccc1)c1c(O)[nH]c(=O)[nH]c1=O	0	66*	-7
CN(C)CCOc1ncnc2c1oc1ccccc12	2	0	5
CC/C(=N\NC(=O)CNC(=O)/C=C/c1ccco1)c1ccccc1	17*	-3	·
CN(C)CCCN1C(=O)c2cccc3c(Br)ccc(c23)C1=O	0	-6	67*
Cc1nnc(NN=Cc2ccc(Br)cc2)n1N	·	·	2
CCN(CC)CCCNc1nc2cc(OC)c(OC)cc2c2nc(-c3ccccc3)nn12	0	-6	72*
COCCCNc1nc2cc(OC)c(OC)cc2c2nc(-c3ccccc3)nn12	i	27	-6
COc1cccc(/C=C(/C(=O)OCC(N)=O)c2ccccc2)c1	0	-2	12
CC(C)CC1CN=C(N)N1CC1CCCN1CC(C)N1CC(Cc2ccccc2)N(CCc2ccc(Cl)c(Cl)c2)C1=N (configuration not stated)	·	·	91*
COC(=O)CCc1c(C)[nH]c(=S)[nH]c1=O	-2	1	·
Cc1ccsc1C=NNC(=O)c1cccs1	·	·	6
CN1CCN(CC(O)COc2ccc(Cl)cc2)CC1 (configuration not stated)	0	2	11
O=C(CSC(=S)N1CCCC1)N(Cc1nnc(-c2ccccc2Cl)o1)C1CC1	i	34	9
COc1ccc(C=Nn2c(-c3n[nH]c4c3CCC4)n[nH]c2=S)cc1	·	·	16
CCC1(CC)Cc2ccccc2-c2nc(-c3ccccc3)oc(=O)c21	32*	17	·
Cc1cc2c(ncn2C)c(NS(=O)(=O)c2ccccc2Cl)c1C	-2	2	10
Cn1nc(C(=O)OCC(=O)NCc2ccc(Cl)cc2)c2ccccc2c1=O	-1	9	31*
CCOC(=O)c1c(NCC(C)C)c2ccccc2[nH]c1=O	17*	-5	20
COc1ccc(C2C=CCN(C(=O)C3CC3)CC(=O)N2Cc2ccc(F)cc2)cc1 (configuration not stated)	·	·	6
Cc1ccccc1NC(=O)COC(=O)c1cc(S(=O)(=O)N2CCOCC2)ccc1C	2	3	32*
CCCCn1nnnc1SCC(=O)c1ccccc1F	0	-4	17
COc1cccc(C2C(C(=O)c3cc4ccccc4o3)=C(O)C(=O)N2c2cc(C)on2)c1 (configuration not stated)	0	31	-9
N#CC1(Nc2ccccc2)C(=O)Nc2ccccc21 (configuration not stated)	-1	-6	56*
SMILES	Vc quorum ag	Y pestis TopoI	Mtb hypoxia rep
COc1ccc(C(=O)Nc2ccc(OC)c([N+](=O)[O-])c2)cc1Br	29*	2	-1
O=[N+]([O-])c1ccc(Nc2nc(NN=Cc3ccc4c(c3)OCO4)nc(N3CCCCC3)n2)cc1	·	·	4
O=C(Nc1ccccc1)Nc1ccncc1	0	-4	1
O=C(COC(=O)c1ccc([N+](=O)[O-])o1)Nc1ccc(F)cc1	i	5	35*
COc1ccccc1CC(=O)O/N=C(\N)c1ccccn1	0	-7	5
CCSCCC(NC1=CC(=O)CC(C)(C)C1)C(=O)O (configuration not stated)	17*	2	5
COc1ccccc1CNC(=O)[C@@H]1CCCN1S(=O)(=O)c1ccccc1F	-1	-3	18
CCC(=O)N1CCN(c2ccccc2NC(=S)NC(=O)c2cccc([N+](=O)[O-])c2)CC1	0	-8	6
CC(C)CN(C(=O)CN1C(=O)NC(c2ccccc2)(c2ccccc2)C1=O)C1CCS(=O)(=O)C1 (configuration not stated)	i	4	3
O=C(CN1CCN(C(=O)C2CCN(C(=O)/C=C/c3ccccc3)CC2)CC1)Nc1ccc(F)cc1	0	28	2
CSc1ccccc1OCc1cc(C(=O)NCCCc2ccccc2)no1	-1	58*	9
Cc1cc2oc(=O)cc(CN3CCN(Cc4ccccc4)CC3)c2cc1Cl	-7	4	-2
FC(F)(F)c1ccc(CN2CC3C(c4ccccc4)C4(c5cccnc5)CC3(C4)C2c2ccccc2)cc1 (configuration not stated)	·	·	5
